The results in this text go back to PubChem BioAssay.

The target of assay [1] is Nuclear receptor coactivator 3 (Homo sapiens) (UniProt Q9Y6Q9). Description: NCOA3 GAL4-fusion reporter inhibition – cell-based, luminescence, quadruplicate, confirmation (AID 588792;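 active = mean inhibition over 43.08%, the solvent-only control mean plus 3 SD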;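 note: 0% = DMSO treated cells and 100% = gossypol at 36 µM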). The following applies: HEK293 GAL4-SRC3 luciferase reporter, at 3.6 µM, active compounds read high. On the technique in general: A reporter such as luciferase makes a cellular process visible.
The subject of assay [2] is transactivating tegument protein VP16 (Human herpesvirus 1), Gal4-VP16 luciferase reporter. Description: repression of VP16-driven luciferase reporter – cell-based, luminescence, high throughput, counter-screen for SRC3 inhibitor project (AID 588794; in the data active = inhibition above about 30%). The following applies: mammalian cells, at 3.6 µM, active compounds read high.
The target in assay [3] is Nuclear receptor coactivator 1 (Homo sapiens) (UniProt Q15788). Description: NCOA1 GAL4-fusion reporter inhibition – cell-based, luminescence, quadruplicate, confirmation (AID 588820;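 active = mean inhibition above 46.68%, the untreated control wells mean plus 3 SD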;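 note: 0% = DMSO wells and 100% = gossypol 36 µM treated wells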). Particulars: HEK293 GAL4-SRC1 luciferase reporter, at 3.6 µM, active compounds read high.
Assay [4] in a line: repression of VP16-driven luciferase reporter – cell-based, luminescence, high throughput, counter-screen for SRC1 inhibitor project (AID 588824; in the data active = inhibition above about 25%). Particulars: cell-based VP16 transactivation luciferase luminescence; at 3.6 µM; active compounds read high.
Assay [5] in a line: StAR promoter reporter inhibitors, counter-screen for LRH-1 inverse agonist project, cell-based, luminescence, high throughput (AID 651611; in the data active = inhibition above about 28%). The following applies: StAR promoter luciferase reporter counterscreen, at 3.6 µM, active compounds read high.
Assay [6] addresses Nuclear receptor subfamily 5 group A member 2 (Homo sapiens) (UniProt O00482). Nature of the assay: NR5A2 activity suppression in reporter cells – cell-based, luminescence, confirmation (AID 651613; in the data active = inhibition above about 42%;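 note: HEK293T cells co-transfected with LRH-1 and StAR promoter luciferase reporter; 0% = vehicle wells and 100% = parental cells lacking receptor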). Particulars: cell-based LRH-1 luciferase reporter, inverse agonism; at 3.6 µM; active compounds read high.
For assay [7], the target named is Steroidogenic factor 1 (Homo sapiens) (UniProt Q13285). Description: inverse agonism at SF1 nuclear receptor – cell-based, luminescence, high throughput, counter-screen for LRH-1 inverse agonist project (AID 651614; in the data active = inhibition above about 44%;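 note: cells cotransfected with StAR promoter reporter and SF1 expression vector; 0% = vehicle on cells with receptor and 100% = vehicle on cells lacking receptor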). Particulars: cell-based SF1 luciferase reporter, at 3.6 µM, active compounds read high.
Assay [8] is described as follows: compounds suppressing VP16-driven luciferase signal – cell-based, luminescence, high throughput, counter-screen for LRH-1 inverse agonist project (AID 651615). The following applies: Gal4-VP16 luciferase reporter cells, at 3.6 µM, active compounds read high. In general terms: A counterscreen serves to expose hits that act by an unwanted route or on another target.
For assay [9], the system named is transactivating tegument protein VP16 (Human herpesvirus 1). Description: compounds suppressing VP16-driven luciferase signal – cell-based, luminescence, single concentration, counter-screen for SRC2 inhibitor project (AID 652007; in the data active = inhibition above about 36%). Particulars: cell-based VP16 transactivation luciferase reporter, at 8.9 µM, active compounds read high.
The target in assay [10] is Nuclear receptor coactivator 2 (Homo sapiens) (UniProt Q15596). Description: inhibition of GAL4-SRC2 driven luciferase expression – cell-based, luminescence, HEK293, triplicate, confirmation (AID 652008;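 active = mean inhibition above 46.5%, the solvent-only control mean plus 3 SD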;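 note: 0% = DMSO-treated cells and 100% = Gossypol at 36 µM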). Particulars: HEK293 GAL4-SRC2 luciferase reporter, at 8.9 µM, active compounds read high.

Values without a mark were called inactive. Activity calls are given as the source filed them. Cut-off read from the data, not from the text of the source, unless noted: active = inhibition above about 33%; inactive = the rest.

Sequence of Nuclear receptor coactivator 3 (Homo sapiens) (Q9Y6Q9 whole entry, looked up, the tested form may be a part): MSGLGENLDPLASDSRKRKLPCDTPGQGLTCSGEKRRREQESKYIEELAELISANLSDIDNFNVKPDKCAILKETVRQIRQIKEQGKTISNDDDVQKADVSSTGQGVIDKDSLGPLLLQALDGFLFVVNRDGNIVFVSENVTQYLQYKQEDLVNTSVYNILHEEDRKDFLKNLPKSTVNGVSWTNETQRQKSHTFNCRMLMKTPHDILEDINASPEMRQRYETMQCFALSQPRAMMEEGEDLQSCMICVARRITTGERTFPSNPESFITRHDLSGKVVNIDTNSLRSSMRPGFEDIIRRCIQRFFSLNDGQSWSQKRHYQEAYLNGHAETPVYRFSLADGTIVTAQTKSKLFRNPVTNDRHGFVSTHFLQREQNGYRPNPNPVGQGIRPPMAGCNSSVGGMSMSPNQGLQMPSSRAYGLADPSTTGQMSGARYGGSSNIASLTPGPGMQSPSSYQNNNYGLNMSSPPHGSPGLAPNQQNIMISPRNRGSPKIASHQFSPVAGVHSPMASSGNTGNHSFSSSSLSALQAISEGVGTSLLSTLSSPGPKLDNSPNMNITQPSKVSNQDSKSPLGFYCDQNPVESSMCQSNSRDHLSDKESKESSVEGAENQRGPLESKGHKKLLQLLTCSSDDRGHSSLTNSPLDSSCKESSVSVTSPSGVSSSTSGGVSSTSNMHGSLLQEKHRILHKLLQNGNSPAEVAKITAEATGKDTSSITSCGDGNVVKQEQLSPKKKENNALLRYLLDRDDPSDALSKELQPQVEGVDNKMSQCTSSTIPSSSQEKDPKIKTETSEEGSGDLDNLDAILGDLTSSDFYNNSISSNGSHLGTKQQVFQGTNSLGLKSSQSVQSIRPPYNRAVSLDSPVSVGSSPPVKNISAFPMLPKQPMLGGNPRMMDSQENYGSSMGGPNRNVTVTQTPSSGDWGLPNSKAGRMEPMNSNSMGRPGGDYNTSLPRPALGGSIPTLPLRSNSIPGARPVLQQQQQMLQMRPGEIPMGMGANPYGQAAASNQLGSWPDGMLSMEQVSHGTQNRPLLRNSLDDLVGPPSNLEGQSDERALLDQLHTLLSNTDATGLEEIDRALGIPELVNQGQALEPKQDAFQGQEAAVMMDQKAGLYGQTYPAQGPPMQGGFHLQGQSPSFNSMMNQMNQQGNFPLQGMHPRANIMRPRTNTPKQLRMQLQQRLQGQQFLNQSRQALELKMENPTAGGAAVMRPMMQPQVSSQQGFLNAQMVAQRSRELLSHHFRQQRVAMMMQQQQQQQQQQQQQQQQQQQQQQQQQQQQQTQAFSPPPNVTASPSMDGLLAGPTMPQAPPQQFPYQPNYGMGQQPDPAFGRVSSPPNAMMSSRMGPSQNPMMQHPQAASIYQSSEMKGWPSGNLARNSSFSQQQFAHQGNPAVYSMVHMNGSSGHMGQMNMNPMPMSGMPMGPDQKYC
Sequence of Nuclear receptor coactivator 1 (Homo sapiens) (Q15788 whole entry, looked up, the tested form may be a part): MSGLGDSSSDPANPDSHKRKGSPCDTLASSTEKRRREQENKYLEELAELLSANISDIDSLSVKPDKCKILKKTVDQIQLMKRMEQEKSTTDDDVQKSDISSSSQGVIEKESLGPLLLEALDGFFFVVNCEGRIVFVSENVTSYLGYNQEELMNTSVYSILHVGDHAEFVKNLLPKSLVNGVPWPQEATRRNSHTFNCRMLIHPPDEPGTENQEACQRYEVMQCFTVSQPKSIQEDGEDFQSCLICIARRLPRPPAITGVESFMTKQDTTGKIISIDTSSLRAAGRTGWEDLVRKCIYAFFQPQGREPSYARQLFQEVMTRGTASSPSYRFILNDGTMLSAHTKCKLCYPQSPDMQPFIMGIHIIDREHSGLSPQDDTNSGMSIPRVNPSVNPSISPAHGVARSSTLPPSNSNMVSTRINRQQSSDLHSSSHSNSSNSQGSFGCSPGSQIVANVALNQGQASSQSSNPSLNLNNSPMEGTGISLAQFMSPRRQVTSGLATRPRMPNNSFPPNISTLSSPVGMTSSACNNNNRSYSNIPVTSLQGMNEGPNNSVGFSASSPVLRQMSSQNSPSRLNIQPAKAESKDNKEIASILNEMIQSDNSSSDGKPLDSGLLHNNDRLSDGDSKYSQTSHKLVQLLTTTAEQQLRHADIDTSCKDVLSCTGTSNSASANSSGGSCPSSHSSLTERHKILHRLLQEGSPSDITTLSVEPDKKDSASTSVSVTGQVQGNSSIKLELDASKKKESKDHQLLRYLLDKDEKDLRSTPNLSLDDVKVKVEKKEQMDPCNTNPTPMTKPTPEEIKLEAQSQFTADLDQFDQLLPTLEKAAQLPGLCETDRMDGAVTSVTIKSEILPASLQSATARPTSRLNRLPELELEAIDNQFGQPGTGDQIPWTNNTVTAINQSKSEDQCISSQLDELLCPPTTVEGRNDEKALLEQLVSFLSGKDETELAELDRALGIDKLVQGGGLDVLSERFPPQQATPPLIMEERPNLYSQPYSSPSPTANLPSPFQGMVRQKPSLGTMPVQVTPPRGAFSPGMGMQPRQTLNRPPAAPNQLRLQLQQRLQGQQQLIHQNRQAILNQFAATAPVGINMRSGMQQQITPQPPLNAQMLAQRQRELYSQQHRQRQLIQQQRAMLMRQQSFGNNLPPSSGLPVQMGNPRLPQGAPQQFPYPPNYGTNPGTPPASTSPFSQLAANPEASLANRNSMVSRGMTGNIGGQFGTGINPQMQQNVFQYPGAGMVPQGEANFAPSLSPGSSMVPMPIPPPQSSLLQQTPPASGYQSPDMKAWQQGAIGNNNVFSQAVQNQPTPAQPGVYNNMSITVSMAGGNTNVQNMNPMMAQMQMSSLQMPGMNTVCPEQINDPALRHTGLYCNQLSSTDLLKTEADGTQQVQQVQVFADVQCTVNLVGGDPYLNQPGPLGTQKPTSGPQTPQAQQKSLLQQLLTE
Sequence of Nuclear receptor coactivator 2 (Homo sapiens) (Q15596 whole entry, looked up, the tested form may be a part): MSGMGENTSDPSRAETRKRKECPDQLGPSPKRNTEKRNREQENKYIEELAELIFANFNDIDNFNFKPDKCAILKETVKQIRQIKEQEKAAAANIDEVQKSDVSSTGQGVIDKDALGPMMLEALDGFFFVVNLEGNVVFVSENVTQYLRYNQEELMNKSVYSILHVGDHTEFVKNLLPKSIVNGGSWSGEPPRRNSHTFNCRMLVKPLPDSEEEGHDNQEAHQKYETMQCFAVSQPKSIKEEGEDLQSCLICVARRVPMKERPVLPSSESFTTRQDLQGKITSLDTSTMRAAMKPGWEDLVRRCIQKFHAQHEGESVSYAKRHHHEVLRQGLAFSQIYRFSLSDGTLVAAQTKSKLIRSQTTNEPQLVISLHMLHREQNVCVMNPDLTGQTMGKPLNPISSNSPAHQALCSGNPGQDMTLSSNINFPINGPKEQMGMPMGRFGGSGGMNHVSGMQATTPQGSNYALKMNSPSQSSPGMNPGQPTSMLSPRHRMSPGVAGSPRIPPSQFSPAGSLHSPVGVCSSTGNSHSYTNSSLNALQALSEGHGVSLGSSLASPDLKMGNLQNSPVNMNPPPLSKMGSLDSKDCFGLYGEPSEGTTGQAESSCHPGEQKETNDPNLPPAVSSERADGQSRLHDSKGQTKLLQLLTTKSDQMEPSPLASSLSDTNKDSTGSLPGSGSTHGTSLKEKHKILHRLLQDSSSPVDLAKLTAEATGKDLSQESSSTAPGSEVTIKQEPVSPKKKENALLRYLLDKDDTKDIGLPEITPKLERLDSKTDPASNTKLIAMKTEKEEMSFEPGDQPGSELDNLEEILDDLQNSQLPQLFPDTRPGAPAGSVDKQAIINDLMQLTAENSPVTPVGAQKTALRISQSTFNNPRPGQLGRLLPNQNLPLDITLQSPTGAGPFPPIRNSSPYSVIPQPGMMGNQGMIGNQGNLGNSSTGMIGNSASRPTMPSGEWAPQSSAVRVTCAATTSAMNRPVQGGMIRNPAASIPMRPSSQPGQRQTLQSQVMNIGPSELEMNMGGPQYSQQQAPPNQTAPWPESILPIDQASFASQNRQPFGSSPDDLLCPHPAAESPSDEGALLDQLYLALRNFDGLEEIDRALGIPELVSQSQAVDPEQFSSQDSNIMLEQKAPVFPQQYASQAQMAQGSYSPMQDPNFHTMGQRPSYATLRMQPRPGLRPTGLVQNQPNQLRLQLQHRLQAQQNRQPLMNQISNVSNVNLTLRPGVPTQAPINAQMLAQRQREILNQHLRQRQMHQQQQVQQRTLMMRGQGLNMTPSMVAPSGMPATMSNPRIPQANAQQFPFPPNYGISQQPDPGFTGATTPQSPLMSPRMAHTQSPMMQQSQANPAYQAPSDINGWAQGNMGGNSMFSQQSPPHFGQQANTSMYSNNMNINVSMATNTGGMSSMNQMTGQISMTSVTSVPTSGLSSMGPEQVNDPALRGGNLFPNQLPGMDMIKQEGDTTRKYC
Sequence of Steroidogenic factor 1 (Homo sapiens) (Q13285 whole entry, looked up, the tested form may be a part): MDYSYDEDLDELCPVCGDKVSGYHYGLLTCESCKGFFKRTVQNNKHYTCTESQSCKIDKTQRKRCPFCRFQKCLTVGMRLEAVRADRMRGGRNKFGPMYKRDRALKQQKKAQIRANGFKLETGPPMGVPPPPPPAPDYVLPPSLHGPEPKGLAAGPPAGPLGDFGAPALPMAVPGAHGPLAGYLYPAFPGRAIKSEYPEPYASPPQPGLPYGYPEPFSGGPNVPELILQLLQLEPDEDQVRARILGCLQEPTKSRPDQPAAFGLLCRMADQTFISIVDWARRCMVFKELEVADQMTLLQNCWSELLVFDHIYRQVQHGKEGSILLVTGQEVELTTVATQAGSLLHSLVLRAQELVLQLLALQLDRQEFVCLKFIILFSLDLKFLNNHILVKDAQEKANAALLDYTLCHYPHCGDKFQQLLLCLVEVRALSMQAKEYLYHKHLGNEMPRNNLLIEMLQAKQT

What is called inhibition is the drop in the measured response relative to a control, in per cent. Turning to `O=C(N/N=C\c1ccc([N+](=O)[O-])o1)C1COc2ccccc2O1` (stereo not given), the inhibition in assay [1] was 35.9%; in assay [2] it was 9.31%; in assay [3] it was -8.42%; in assay [4], -19.5%; in [5], 27.1%; in assay [6], 40.7%. For the same compound, the inhibition in assay [7] is 49.8% (active); in [8] it was -8.47%; in assay [9], 40.8% (active); in assay [10] it was 51.5% (active).

With `COC(=O)CCn1nnc(-c2ccc(C(C)C)cc2)n1`, the inhibition in assay [1] is 55.4% (active); in assay [2], 38.7% (active); in assay [3], 40.5%; in assay [4], 35.6% (active); in assay [5] it was 48.7% (active); in [6] it was 55% (active). In addition, the inhibition is 46.7% (active) in assay [7], 39.9% (active) in assay [8], 58.8% (active) in assay [9] and 92.6% (active) in [10].

For `C=C(C(=O)c1ccccc1)C(NC(C)(C)C)c1ccccc1` (stereo not given), the inhibition is 45% (active) in assay [1]; 90.4% (active) in assay [2]; -116% in [3]; 90.2% (active) in [4]; 58.5% (active) in assay [5]; 93.7% (active) in [6]. Further, the inhibition is 87.4% (active) in assay [7], 92.9% (active) in assay [8], 78.7% (active) in [9] and 44.6% in [10].

Regarding `CCCCCCCC/C=C\CCCCCCCC(=O)NCCc1ccc(O)c(O)c1`, the inhibition in assay [1] is 22%; in assay [2], -11.3%; in [3], -70%; in assay [4] it was -11.4%; in assay [5], -4.3%; in assay [6], -29.9%. Further, the inhibition in assay [7] is 4.21%; in assay [8], -16.1%; in assay [9] it was 1.26%; in assay [10], 21%.

Take `COc1cc(C=CC(=O)c2cc(OC)c(OC)c(OC)c2)cc(OC)c1OC`: the inhibition in assay [1] was 72.3% (active); in assay [2], 57.4% (active); in assay [3], 38.1%; in assay [4] it was 46.4% (active); in assay [5], 73.1% (active); in assay [6] it was 67.1% (active). Moreover, the inhibition in [7] is 76.1% (active); in assay [8], 69.1% (active); in assay [9] it was 47.7% (active); in assay [10] it was 73% (active).

Take `CC(C)(C)c1ccc(C(=O)Nc2sc3c(c2C(=O)O)CCC3)cc1`: the inhibition in assay [1] is 48.4% (active); in [2], 73% (active); in assay [3] it was 42.3%; in [4], 73.4% (active); in [5], 77.2% (active); in [6], 95.7% (active). For the same compound, the inhibition in assay [7] was 90.7% (active); in assay [8], 77.3% (active); in assay [9], 8.37%; in assay [10], 10.1%.

As for `COc1cccc2c1C(=O)c1c(O)c3c(c(O)c1C2=O)CC(O)(C(=O)CO)CC3OC1CC(N(C)C)C(O)C(C)O1` (stereo not given), the inhibition in [1] is 96.6% (active); in assay [2], 97% (active); in assay [3], 85.8% (active); in assay [4] it was 96.7% (active); in [5], 85.1% (active); in assay [6], 107% (active). Also, the inhibition in assay [7] is 96% (active); in assay [8], 96.5% (active); in [9], 36.9% (active); in assay [10] it was 57.6% (active).

In the case of `C(=NN1CCCCCC1)c1ccc2ccccc2n1`, the inhibition in [1] is 88.6% (active); in assay [2], 82.8% (active); in [3] it was 68.3% (active); in [4], 72.1% (active); in assay [5] it was 87.8% (active); in [6], 67% (active). Further, the inhibition in assay [7] is 87% (active); in [8], 70.8% (active); in assay [9], 92.4% (active); in assay [10], 94.9% (active).

In the case of `Cc1cc(C(=O)CSc2nnc3ccccn23)c(C)n1-c1ccccc1`, the inhibition in assay [1] is 20.3%; in [2] it was 15.4%; in assay [3], -49.2%; in assay [4] it was -25.1%; in assay [5], 23.4%; in assay [6] it was -38.6%. Besides, the inhibition in [7] was 6.01%; in assay [8], -26.3%; in assay [9], 34.8%; in [10] it was 60.7% (active).

Take `O=C(NCCc1ccccc1)c1ccc2c(c1)OCCCO2`: the inhibition in [1] is 68.3% (active); in assay [2], 67.7% (active); in [3], 31.9%; in [4], 53.5% (active); in assay [5] it was 75.5% (active); in assay [6] it was 62.5% (active). Moreover, the inhibition in assay [7] is 78.5% (active); in [8] it was 66.5% (active); in assay [9] it was 78.8% (active); in assay [10], 87.7% (active).

As to `Cc1ccc(C#N)c(SCc2nnc(-c3ccc(Cl)cc3)o2)n1`, the inhibition in [1] was 67.8% (active); in assay [2], 54.9% (active); in assay [3], 30.4%; in assay [4] it was 28.1% (active); in assay [5], 30.7% (active); in assay [6] it was -14.8%. Besides, the inhibition in assay [7] was 21.1%; in assay [8] it was 7.27%; in [9] it was 59.4% (active); in assay [10], 85.4% (active).

Consider `CC(C)CCCCCCCCCCCCC(=O)NCC(=O)NC1C(C)OC(Nc2ncnc3nc[nH]c23)C(O)C1O` (stereo not given), for which the inhibition in assay [1] is 98.9% (active); in assay [2], 98.8% (active); in assay [3], 96.6% (active); in assay [4] it was 98.8% (active); in assay [5], 94.7% (active); in assay [6], 111% (active). The inhibition in assay [7] was 97.7% (active); in assay [8], 95.8% (active); in assay [9], 76.9% (active); in assay [10], 72.2% (active).

Take `CC(C)c1ccc(-c2nc3ccccc3s2)cc1`: the inhibition in assay [1] is 80.1% (active); in assay [2], 73.8% (active); in [3] it was 56% (active); in [4], 53.8% (active); in assay [5], 78.9% (active); in [6], 42.9% (active). Moreover, the inhibition was 74.5% (active) in assay [7], 51.7% (active) in assay [8], 64.7% (active) in assay [9] and 86.8% (active) in [10].

Consider `CCOc1ccccc1-n1c(SCC(=O)Nc2ccccc2C(=O)O)nc2ccccc2c1=O`, for which the inhibition in [1] was 36.2%; in assay [2], 26%; in [3], 16.8%; in assay [4] it was 14.7%; in assay [5], 16%; in [6] it was -6.48%. Also, the inhibition in assay [7] was 9.06%; in [8], -14.2%; in assay [9], 30.9%; in [10], 49.9% (active).
